How the values were obtained:
Assay in all cases: DAPPL (digital affinity profiling via proximity ligation, sequencing); 10 mM Tris-HCl pH 7.5, 50 mM NaCl, 1 mM DTT, 4% glycerol, room temperature, 30 min; GST-TFs on glutathione beads, 16-mer random dsDNA library, 0.1% formaldehyde crosslink after washing; high values mean tight binding
FLI1 = target: T1, FLI1 (Homo sapiens, UniProt Q01543 1-452); details: protein: recombinant; tags: N-terminal GST; dsDNA, one strand shown
T1 sequence: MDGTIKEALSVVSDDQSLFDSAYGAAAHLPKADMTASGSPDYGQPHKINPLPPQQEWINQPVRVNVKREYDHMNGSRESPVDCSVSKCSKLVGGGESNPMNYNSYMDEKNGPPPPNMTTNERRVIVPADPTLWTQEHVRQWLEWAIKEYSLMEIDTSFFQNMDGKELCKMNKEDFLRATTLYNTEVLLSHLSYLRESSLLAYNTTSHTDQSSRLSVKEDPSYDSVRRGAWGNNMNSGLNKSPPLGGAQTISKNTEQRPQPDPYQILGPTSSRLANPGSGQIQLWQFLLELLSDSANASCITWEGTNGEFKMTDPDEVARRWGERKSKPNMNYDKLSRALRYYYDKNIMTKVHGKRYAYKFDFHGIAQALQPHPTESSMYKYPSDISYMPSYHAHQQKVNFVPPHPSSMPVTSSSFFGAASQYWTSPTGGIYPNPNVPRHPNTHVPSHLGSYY
Procedure, shortened: (§1)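 Sequencing on an Illumina NextSeq500 followed washing, crosslinking with 0.1% formaldehyde, proximity ligation (BsaI/T4 ligase, 1 h, 37 °C) and PCR amplification of pools that had been incubated for 30 min at room temperature with 200 nmole of a random double-stranded 16-mer DNA library in Tris/NaCl/DTT/glycerol buffer. Each pool held DNA-barcoded human transcription factors, expressed in yeast as GST fusions and captured on glutathione beads, plus a tag-only sample. Binding signal is a hexamer's read frequency for a factor divided by its frequency in the tag-only sample.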

ELK1 = target: T2, ELK1 (Homo sapiens, UniProt P19419 1-428); details: protein: recombinant; tags: N-terminal GST; dsDNA, one strand shown
T2 sequence: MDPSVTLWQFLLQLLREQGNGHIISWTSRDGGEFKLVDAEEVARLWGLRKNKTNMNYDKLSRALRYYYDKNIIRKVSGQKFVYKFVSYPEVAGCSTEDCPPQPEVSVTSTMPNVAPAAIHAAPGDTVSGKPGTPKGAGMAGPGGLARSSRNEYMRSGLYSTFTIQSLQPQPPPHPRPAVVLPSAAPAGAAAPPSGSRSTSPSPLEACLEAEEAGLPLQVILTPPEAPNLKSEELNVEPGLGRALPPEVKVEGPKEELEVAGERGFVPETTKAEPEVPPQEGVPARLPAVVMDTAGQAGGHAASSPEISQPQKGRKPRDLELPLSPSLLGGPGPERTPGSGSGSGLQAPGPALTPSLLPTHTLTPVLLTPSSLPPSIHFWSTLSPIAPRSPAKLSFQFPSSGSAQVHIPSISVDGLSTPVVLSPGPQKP
Procedure, shortened: as §1

GABPA = target: T3, GABPA (Homo sapiens, UniProt Q06546 1-454); details: protein: recombinant; tags: N-terminal GST; dsDNA, one strand shown
T3 sequence: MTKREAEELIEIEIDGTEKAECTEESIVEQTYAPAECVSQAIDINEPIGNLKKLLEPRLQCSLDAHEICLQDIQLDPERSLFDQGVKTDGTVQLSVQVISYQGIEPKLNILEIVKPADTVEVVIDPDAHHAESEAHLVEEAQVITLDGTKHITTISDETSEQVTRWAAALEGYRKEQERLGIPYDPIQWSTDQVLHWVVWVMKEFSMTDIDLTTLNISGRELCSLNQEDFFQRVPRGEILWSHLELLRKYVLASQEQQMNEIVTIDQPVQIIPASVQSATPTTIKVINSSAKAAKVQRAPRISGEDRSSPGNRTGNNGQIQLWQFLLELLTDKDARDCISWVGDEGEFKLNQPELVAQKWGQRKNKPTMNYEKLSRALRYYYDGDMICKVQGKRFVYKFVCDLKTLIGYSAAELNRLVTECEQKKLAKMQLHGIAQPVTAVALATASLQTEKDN
Procedure, shortened: as §1

ERG = target: T4, ERG (Homo sapiens, UniProt P11308 1-479); details: protein: recombinant; tags: N-terminal GST; dsDNA, one strand shown
T4 sequence: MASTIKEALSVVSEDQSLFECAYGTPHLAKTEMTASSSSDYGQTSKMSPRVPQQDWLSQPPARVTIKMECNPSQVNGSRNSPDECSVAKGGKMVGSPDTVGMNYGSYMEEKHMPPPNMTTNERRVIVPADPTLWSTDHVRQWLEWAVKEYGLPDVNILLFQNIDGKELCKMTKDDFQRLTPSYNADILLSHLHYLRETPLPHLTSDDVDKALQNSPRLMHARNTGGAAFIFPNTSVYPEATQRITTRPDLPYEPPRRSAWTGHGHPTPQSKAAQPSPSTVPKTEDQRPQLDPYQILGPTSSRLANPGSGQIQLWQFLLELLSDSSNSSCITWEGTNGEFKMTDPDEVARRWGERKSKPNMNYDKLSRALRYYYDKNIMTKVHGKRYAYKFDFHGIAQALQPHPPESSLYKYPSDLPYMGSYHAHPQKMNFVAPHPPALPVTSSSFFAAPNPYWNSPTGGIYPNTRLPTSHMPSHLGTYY
Procedure, shortened: as §1

ELF1 = ELF1 (Homo sapiens, UniProt P32519 1-619); details: protein: recombinant; tags: N-terminal GST; dsDNA, one strand shown
Chain of ELF1 (P32519 whole entry): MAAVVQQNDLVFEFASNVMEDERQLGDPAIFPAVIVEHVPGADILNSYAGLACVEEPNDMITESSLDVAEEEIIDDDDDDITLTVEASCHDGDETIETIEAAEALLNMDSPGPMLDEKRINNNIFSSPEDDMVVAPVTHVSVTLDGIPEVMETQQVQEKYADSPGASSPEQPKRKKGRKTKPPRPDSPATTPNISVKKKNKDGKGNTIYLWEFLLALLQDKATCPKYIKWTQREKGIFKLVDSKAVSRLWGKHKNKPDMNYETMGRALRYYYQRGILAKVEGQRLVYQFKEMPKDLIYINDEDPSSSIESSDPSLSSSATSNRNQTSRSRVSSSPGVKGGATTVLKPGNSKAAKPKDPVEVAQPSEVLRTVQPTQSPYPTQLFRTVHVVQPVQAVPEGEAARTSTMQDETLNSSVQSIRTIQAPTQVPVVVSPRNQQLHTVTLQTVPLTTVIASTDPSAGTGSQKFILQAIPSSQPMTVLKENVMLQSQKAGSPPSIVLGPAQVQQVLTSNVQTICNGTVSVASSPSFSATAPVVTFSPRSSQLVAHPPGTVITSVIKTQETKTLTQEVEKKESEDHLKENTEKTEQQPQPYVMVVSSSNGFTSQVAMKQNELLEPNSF
Procedure, shortened: as §1

EHF = target: T5, EHF (Homo sapiens, UniProt Q9NZC4 1-300); details: protein: recombinant; tags: N-terminal GST; dsDNA, one strand shown
T5 sequence: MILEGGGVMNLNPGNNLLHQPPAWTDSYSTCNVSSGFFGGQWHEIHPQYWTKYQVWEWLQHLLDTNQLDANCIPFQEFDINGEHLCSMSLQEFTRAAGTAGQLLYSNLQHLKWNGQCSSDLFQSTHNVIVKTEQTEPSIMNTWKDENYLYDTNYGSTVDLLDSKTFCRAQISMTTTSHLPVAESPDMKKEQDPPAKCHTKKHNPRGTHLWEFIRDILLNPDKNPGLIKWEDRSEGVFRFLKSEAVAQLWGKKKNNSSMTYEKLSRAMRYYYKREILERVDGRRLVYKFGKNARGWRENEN
Procedure, shortened: as §1

SPI1 = SPI1 (Homo sapiens, UniProt P17947 1-270); details: protein: recombinant; tags: N-terminal GST; dsDNA, one strand shown
Procedure, shortened: as §1

SPIB = SPIB (Homo sapiens, UniProt Q01892 1-262); details: protein: recombinant; tags: N-terminal GST; dsDNA, one strand shown
Chain of SPIB (Q01892 whole entry): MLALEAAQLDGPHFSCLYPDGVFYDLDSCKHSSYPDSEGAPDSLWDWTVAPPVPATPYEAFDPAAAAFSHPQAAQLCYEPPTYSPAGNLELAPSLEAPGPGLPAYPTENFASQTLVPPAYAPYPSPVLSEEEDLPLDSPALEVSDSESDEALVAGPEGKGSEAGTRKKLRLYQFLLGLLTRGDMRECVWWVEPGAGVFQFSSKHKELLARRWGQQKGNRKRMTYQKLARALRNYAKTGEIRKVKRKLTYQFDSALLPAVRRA
Procedure, shortened: as §1

ELK3 = target: T6, ELK3 (Homo sapiens, UniProt P41970 1-407); details: protein: recombinant; tags: N-terminal GST; dsDNA, one strand shown
T6 sequence: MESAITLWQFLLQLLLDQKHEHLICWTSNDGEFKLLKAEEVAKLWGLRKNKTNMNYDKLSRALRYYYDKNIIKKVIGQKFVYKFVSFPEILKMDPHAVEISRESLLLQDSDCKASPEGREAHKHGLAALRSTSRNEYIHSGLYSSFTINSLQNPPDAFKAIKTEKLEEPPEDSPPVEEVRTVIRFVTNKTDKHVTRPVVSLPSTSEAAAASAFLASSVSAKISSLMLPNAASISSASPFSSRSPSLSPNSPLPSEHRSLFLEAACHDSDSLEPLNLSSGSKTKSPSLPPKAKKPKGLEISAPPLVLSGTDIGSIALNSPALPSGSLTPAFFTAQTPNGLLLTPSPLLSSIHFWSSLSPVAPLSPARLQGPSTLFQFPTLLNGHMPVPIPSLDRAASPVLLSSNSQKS
Procedure, shortened: as §1

FEV = target: T7, FEV (Homo sapiens, UniProt Q99581 1-238); details: protein: recombinant; tags: N-terminal GST; dsDNA, one strand shown
T7 sequence: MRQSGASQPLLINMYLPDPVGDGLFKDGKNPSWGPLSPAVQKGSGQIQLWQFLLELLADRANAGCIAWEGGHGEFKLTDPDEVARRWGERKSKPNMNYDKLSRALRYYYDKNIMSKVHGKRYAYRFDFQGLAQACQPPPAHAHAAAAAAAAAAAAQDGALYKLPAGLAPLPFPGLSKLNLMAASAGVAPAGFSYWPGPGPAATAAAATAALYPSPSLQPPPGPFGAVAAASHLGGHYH
Procedure, shortened: as §1

ETV5 = ETV5 (Homo sapiens, UniProt P41161 1-510); details: protein: recombinant; tags: N-terminal GST; dsDNA, one strand shown
Chain of ETV5 (P41161 whole entry): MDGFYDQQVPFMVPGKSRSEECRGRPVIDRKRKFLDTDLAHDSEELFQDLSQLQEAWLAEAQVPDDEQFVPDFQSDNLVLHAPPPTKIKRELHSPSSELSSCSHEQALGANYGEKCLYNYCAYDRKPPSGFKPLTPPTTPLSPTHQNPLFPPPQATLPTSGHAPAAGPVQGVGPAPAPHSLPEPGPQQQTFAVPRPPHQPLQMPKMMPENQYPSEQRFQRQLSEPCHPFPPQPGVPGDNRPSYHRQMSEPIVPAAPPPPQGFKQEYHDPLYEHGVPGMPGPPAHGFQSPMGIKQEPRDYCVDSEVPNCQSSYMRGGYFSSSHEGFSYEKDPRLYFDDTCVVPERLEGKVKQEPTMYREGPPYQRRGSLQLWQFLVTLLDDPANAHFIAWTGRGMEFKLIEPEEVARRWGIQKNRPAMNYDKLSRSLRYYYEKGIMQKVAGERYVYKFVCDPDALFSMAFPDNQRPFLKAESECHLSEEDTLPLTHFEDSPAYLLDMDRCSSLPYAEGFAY
Procedure, shortened: as §1

HSF1 = HSF1 (Homo sapiens, UniProt Q00613 1-529); details: protein: recombinant; tags: N-terminal GST; chain copies: 3; dsDNA, one strand shown
Chain of HSF1 (Q00613 whole entry): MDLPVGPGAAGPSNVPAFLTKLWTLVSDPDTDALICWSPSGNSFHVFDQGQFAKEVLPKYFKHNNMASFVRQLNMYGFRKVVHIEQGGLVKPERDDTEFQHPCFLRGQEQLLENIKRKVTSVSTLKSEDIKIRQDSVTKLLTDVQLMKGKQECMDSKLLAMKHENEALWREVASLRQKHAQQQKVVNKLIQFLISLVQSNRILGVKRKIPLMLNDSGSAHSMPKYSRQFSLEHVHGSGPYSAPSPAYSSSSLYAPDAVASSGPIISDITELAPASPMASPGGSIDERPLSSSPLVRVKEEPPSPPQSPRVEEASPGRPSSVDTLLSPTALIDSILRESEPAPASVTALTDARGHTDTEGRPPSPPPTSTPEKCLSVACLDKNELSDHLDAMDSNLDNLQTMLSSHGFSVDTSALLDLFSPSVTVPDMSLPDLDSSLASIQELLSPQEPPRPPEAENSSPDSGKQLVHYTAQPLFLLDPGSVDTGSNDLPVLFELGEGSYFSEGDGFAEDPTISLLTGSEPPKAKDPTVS
Procedure, shortened: as §1

SPIC = target: T8, SPIC (Homo sapiens, UniProt Q8N5J4 1-248); details: protein: recombinant; tags: N-terminal GST; dsDNA, one strand shown
T8 sequence: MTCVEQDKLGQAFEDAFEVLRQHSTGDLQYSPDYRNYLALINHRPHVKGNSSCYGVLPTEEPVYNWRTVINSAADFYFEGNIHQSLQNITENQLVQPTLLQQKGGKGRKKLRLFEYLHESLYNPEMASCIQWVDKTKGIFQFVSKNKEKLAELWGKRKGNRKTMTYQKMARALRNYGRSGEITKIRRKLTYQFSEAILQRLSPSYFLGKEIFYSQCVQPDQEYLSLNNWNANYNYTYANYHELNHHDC
Procedure, shortened: as §1

ELF4 = ELF4 (Homo sapiens, UniProt Q99607 1-663); details: protein: recombinant; tags: N-terminal GST; dsDNA, one strand shown
Chain of ELF4 (Q99607 whole entry): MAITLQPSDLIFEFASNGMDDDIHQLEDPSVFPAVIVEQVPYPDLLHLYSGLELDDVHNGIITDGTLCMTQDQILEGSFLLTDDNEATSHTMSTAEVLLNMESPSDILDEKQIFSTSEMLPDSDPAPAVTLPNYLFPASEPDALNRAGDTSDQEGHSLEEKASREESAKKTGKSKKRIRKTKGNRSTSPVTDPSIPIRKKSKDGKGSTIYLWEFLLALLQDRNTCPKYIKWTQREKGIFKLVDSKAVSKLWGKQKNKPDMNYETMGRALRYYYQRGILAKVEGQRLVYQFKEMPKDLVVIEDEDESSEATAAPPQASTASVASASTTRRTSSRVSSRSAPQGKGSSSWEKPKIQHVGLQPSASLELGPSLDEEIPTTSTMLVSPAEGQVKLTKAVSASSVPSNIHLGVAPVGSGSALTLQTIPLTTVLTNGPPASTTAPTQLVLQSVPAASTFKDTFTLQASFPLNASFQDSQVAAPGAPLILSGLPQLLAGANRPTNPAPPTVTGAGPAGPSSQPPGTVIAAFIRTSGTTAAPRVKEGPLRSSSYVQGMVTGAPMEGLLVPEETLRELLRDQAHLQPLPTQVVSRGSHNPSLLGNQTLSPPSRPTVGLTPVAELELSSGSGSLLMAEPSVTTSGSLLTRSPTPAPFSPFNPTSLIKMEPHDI
Procedure, shortened: as §1

ELK4 = target: T9, ELK4 (Homo sapiens, UniProt P28324-2 1-405); details: protein: recombinant; tags: N-terminal GST; dsDNA, one strand shown
T9 sequence: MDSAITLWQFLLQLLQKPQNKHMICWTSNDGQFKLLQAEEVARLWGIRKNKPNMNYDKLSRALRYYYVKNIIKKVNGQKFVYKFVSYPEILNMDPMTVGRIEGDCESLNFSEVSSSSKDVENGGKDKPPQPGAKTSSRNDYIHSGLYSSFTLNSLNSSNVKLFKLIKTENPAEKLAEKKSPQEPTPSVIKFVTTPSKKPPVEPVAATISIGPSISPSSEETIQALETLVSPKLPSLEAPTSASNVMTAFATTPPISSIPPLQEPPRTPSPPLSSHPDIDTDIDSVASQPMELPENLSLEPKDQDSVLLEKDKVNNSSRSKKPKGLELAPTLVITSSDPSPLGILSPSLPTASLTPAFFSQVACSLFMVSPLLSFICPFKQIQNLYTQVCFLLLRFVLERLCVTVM
Procedure, shortened: as §1

ETV2 = target: T10, ETV2 (Homo sapiens, UniProt O00321 1-342); details: protein: recombinant; tags: N-terminal GST; dsDNA, one strand shown
T10 sequence: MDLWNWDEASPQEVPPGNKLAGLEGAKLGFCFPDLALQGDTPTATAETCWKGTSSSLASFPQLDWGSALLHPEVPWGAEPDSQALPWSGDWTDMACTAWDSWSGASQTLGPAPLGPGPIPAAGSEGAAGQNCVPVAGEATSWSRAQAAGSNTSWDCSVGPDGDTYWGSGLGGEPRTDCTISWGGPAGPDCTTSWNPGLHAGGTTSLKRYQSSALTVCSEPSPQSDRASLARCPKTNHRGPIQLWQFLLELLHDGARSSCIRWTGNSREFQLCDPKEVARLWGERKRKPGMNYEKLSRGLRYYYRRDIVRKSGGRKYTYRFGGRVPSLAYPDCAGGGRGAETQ
Procedure, shortened: as §1

ELF3 = target: T11, ELF3 (Homo sapiens, UniProt P78545 1-371); details: protein: recombinant; tags: N-terminal GST; dsDNA, one strand shown
T11 sequence: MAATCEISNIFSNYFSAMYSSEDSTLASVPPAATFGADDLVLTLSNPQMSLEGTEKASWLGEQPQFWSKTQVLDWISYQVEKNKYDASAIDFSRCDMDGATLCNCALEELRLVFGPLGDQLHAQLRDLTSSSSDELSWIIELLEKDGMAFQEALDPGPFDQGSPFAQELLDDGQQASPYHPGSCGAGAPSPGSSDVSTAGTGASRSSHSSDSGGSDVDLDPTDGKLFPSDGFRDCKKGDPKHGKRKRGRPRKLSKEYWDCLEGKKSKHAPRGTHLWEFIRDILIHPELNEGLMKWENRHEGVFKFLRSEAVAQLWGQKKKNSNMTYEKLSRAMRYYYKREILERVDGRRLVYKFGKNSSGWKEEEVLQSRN
Procedure, shortened: as §1

CRX = CRX (Homo sapiens, UniProt O43186 1-299); details: protein: recombinant; tags: N-terminal GST; dsDNA, one strand shown
Chain of CRX (O43186 whole entry): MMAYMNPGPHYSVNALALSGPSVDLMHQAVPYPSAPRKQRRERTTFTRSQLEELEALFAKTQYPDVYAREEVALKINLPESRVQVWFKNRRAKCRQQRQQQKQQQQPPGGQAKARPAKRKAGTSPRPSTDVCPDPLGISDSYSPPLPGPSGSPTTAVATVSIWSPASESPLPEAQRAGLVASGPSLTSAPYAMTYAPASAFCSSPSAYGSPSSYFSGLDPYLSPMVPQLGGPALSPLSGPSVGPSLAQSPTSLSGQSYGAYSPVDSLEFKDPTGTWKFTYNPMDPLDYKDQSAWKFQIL
Procedure, shortened: as §1

ETV1 = ETV1 (Homo sapiens, UniProt P50549 1-477); details: protein: recombinant; tags: N-terminal GST; dsDNA, one strand shown
Chain of ETV1 (P50549 whole entry): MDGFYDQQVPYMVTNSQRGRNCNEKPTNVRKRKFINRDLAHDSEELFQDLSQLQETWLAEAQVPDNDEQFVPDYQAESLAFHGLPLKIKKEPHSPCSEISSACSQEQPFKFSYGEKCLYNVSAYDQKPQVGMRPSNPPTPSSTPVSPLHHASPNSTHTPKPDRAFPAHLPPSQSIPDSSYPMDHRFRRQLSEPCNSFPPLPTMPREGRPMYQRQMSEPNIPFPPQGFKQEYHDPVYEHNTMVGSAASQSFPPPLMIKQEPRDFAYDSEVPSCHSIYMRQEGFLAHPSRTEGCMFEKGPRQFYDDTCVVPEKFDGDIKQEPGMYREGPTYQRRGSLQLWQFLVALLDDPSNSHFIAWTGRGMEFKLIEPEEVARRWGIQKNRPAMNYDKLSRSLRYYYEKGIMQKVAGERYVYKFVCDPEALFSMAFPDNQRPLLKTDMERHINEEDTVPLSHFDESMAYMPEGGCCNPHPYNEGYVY
Procedure, shortened: as §1

Sequence: TTTGAA
- binding signal (FLI1): 1.22 fold enrichment (6-mer frequency, TF over GST control)
- binding signal (ELK1): 1.09 fold enrichment (6-mer frequency, TF over GST control)
- binding signal (GABPA): 1.2 fold enrichment (6-mer frequency, TF over GST control)
- binding signal (ERG): 1.21 fold enrichment (6-mer frequency, TF over GST control)
- binding signal (ELF1): 1.23 fold enrichment (6-mer frequency, TF over GST control)
- binding signal (EHF): 1.24 fold enrichment (6-mer frequency, TF over GST control)
- binding signal (SPI1): 1.2 fold enrichment (6-mer frequency, TF over GST control)
- binding signal (SPIB): 1.2 fold enrichment (6-mer frequency, TF over GST control)
- binding signal (ELK3): 1.17 fold enrichment (6-mer frequency, TF over GST control)
- binding signal (FEV): 1.13 fold enrichment (6-mer frequency, TF over GST control)
- binding signal (ETV5): 1.26 fold enrichment (6-mer frequency, TF over GST control)
- binding signal (HSF1): 1.24 fold enrichment (6-mer frequency, TF over GST control)
- binding signal (SPIC): 1.24 fold enrichment (6-mer frequency, TF over GST control)
- binding signal (ELF4): 1.32 fold enrichment (6-mer frequency, TF over GST control)
- binding signal (ELK4): 1.34 fold enrichment (6-mer frequency, TF over GST control)
- binding signal (ETV2): 1.38 fold enrichment (6-mer frequency, TF over GST control)
- binding signal (ELF3): 1.3 fold enrichment (6-mer frequency, TF over GST control)
- binding signal (CRX): 1.28 fold enrichment (6-mer frequency, TF over GST control)
- binding signal (ETV1): 1.19 fold enrichment (6-mer frequency, TF over GST control)
